Assay results taken from PubChem BioAssay (NCATS).
Inconclusive results are not listed. Activity calls are given as the source filed them. The call rests on the fitted dose curve; in most records, active means well fitted curve in the direction sought with a large enough effect; inconclusive means small, poorly fitted or top-dose-only effect, or another doubt; inactive means no such curve, though single readings can be large; an effect the other way counts as inactive or inconclusive.

target: Guanine nucleotide-binding protein G(i) subunit alpha-1 (Homo sapiens) (UniProt P63096); assay: qHTS Assay for Inhibitors of RGS12 GoLoco Motif Activity (Green Fluorophore) (AID 879); conditions: Galphai1/FITC-RGS12 GoLoco peptide, fluorescence polarization; series mostly up to 57.1 µM; activity, negative = inhibition: at the top concentration;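 further: 0% = labeled peptide with Gαi1 and full inhibition = labeled peptide alone without protein; negative values mean loss of peptide binding seen as reduced polarization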
Sequence (P63096 whole entry, looked up): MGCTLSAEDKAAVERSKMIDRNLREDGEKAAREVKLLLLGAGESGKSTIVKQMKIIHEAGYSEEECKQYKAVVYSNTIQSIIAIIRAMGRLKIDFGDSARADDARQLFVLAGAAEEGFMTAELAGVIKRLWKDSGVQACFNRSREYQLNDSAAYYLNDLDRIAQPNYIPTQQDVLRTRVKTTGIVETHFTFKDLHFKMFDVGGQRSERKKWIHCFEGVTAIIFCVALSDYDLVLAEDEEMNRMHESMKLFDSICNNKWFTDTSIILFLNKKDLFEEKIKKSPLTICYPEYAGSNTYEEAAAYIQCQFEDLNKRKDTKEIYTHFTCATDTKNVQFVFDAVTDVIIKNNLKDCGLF
Text: Assay Overview: NIH Molecular Libraries Screening Centers Network [MLSCN] NIH Chemical Genomics Center [NCGC] MLSCN Grant: NS053754-01 Assay Provider: Siderovski, David P, University of North Carolina at Chapel Hill G-protein-coupled receptors (GPCRs) are major targets for drug discovery. The regulator of G-protein signaling (RGS)-protein family has important roles in GPCR signal transduction. RGS proteins contain a conserved RGS-box, which is often accompanied by other signaling regulatory elements. RGS proteins accelerate the deactivation of G proteins to reduce GPCR signaling; however, some also have an effector function and transmit signals. Combining GPCR agonists with RGS inhibitors should potentiate responses, and could markedly increase the agonist's regional specificity. The diversity of RGS proteins with highly localized and dynamically regulated distributions in brain makes them attractive targets for pharmacotherapy of central nervous system disorders. […] A complex of Gai1 and fluorescently labeled G-alpha-binding peptide (the "GoLoco motif") derived from RGS12 is incubated with library members. Inhibitors of the binding are detected by a decrease in the fluorescence polarization (FP) of the fluorophore. Protein was supplied by Prof. David Siderovski, University of North Carolina at Chapel Hill.
Assay Protocol: Reagents/Controls: Assay Buffer: 10 mM Tris-HCl, 150 mM NaCl, 0.1 mM GDP (prepared fresh), and 0.05% NP40 at pH 7.5. […] 10 nM FITC labeled peptide/50 nM protein in columns 1, 2, 5 - 48. Titration of unlabeled peptide control ([H][…][NH2], custom synthesized and HPLC-purified by Tufts University Core Facility) from 10 mM, then 1:2 dilution, 16-point in duplicate, pin-transferred to column 2, rows 1 to 32. Column 1 is neutral. FITC-labeled RGS12-GoLoco peptide was custom-synthesized and HPLC-purified by Michael Berne of Tufts University Assay Steps. Four uL of reagents were dispensed to 1536-well Greiner black solid-bottom plates. Compounds and controls (23 nL) were transferred via Kalypsys PinTool. The plates were incubated for 10 min at room temperature, and then read on ViewLux (Perkin-Elmer) High-throughput CCD imager using FITC polarization filter sets for the fluorescein-labeled decapeptide probe.During dispense, reagent bottles were kept submerged into 4 deg C water bath and all liquid lines were covered with aluminum foil to minimize probe and protein degradation. All screening operations were performed on a Kalypsys robotic system (Kalypsys, Inc., San Diego, CA) containing one RX-130 and two RX-90 anthropomorphic robotic arms.

Structure (SMILES) | activity, negative = inhibition
CN=C(N)NCCC[C@H](N)C(=O)O | 0.119% (inactive)
CC(C)(C)NC[C@H](O)COc1nsnc1N1CCOCC1 | -5.26% (inactive)
CN(C)CCC[C@@]1(c2ccc(F)cc2)OCc2cc(C#N)ccc21 | -18.4% (inactive)

target: Cytochrome P450 2C9 (Homo sapiens) (UniProt P11712); assay: qHTS Assay for Inhibitors and Substrates of Cytochrome P450 2C9 (AID 883); conditions: recombinant CYP2C9, luciferin-H luminescence, 60 min; series mostly up to 25.6 µM; activity change, negative = inhibition: at the top concentration; further: nearly all actives have a fitted effect of over 60% in size; further: potency means the concentration at half of the fitted maximal effect; on activity change, negative = inhibition: on the % scale 0 is the no-effect control and ±100 the full control effect
Sequence (P11712 whole entry, looked up): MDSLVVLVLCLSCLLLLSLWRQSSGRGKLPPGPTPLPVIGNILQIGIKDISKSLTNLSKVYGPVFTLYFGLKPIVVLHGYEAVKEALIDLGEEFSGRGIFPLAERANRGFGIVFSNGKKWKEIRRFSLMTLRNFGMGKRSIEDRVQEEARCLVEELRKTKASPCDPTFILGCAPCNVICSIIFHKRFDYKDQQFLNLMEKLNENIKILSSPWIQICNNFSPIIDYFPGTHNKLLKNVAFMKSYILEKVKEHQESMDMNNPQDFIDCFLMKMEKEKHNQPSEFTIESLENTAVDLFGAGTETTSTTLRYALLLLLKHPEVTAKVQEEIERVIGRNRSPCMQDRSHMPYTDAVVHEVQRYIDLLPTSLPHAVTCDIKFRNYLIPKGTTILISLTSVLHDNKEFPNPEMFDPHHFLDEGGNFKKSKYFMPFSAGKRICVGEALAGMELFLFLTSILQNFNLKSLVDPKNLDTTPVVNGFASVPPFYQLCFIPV
How it was run: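 Inhibition of CYP2C9 is scored as loss of luminescence, with 57uM sulphaphenazole defining 100% inhibition. Substrate Luciferin-H is used at 100uM, equal to its KM; enzyme at 10nM in 25mM KPO4, 60 min at 37C with NADPH regeneration.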

Structure (SMILES) | outcome | activity change, negative = inhibition | Potency
COc1cc(C(=O)NCc2ccc(OCCN(C)C)cc2)cc(OC)c1OC | inactive | – | –
O=C(CCCN1CC=C(n2c(=O)[nH]c3ccccc32)CC1)c1ccc(F)cc1 | – | 60.4% (inactive) | –
CN(C)CCC[C@@]1(c2ccc(F)cc2)OCc2cc(C#N)ccc21 | – | – | 3.16 µM (active)
COc1ccccc1N1CCN(CCCCNC(=O)c2ccc(-c3ccc(C(C)=O)cc3)cc2)CC1 | – | -29.6% [at 57.1 µM] (inactive) | –
O=C1C(=O)c2ccccc2C(O)=C1C1CCC(c2ccc(Cl)cc2)CC1 (configuration not stated) | – | – | 2 µM (active)
COc1cc(N)c(Cl)cc1C(=O)NC1CCN(Cc2ccccc2)CC1 | – | 140% (inactive) | –

target: Cytochrome P450 3A4 (Homo sapiens) (UniProt P08684); assay: qHTS Assay for Inhibitors and Substrates of Cytochrome P450 3A4 (AID 884); conditions: recombinant CYP3A4, Luciferin-PPXE luminescence; series mostly up to 57.1 µM; activity change, negative = inhibition: at the top concentration; further: nearly all actives have a fitted effect of over 50% in size; further: potency means the concentration at half of the fitted maximal effect; on activity change, negative = inhibition: on the % scale 0 is the no-effect control and ±100 the full control effect
Sequence (P08684 whole entry, looked up): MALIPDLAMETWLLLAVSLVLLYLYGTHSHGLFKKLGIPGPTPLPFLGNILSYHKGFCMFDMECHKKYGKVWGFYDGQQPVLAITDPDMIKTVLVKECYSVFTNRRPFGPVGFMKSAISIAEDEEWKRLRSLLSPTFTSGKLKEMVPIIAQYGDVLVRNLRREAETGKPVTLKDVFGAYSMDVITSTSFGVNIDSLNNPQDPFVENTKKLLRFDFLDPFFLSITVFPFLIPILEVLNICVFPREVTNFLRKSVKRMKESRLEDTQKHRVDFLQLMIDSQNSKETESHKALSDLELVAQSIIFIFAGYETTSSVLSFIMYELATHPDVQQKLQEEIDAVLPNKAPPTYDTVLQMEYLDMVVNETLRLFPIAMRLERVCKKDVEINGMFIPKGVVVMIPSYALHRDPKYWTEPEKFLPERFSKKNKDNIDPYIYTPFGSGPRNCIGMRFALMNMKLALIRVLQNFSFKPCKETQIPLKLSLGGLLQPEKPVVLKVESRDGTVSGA
How it was run: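 20 nM human CYP3A4 with 25 uM Luciferin-PPXE (at KM) in 200 mM KPO4, preincubated 10 min with compound; NADPH regeneration started a 60 min RT reaction. Luciferin detected by luminescence, normalized to 57 uM ketoconazole as full inhibition.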

Structure (SMILES) | activity change, negative = inhibition | Potency
CCOc1ccccc1C(N)=O | -10.3% (inactive) | –
COc1ccc(C(Cl)=C(c2ccc(OC)cc2)c2ccc(OC)cc2)cc1 | -18% (inactive) | –
O=C(O)P(=O)(O)O | -5.69% (inactive) | –
O=C(O)c1ccc(S(=O)(=O)N(Cl)Cl)cc1 | -9.05% (inactive) | –
CCC(Cc1c(I)cc(I)c(N)c1I)C(=O)O (configuration not stated) | -27% (inactive) | –
O=c1[nH]c(=O)n([C@H]2C[C@H](O)[C@@H](CO)O2)cc1F | -7.77% (inactive) | –
CCCN(CCC)S(=O)(=O)c1ccc(C(=O)O)cc1 | -8.77% (inactive) | –
NCCNc1cccc2ccccc12 | -19.3% (inactive) | –
C[C@H]1[C@H]2CC[C@H]3[C@@H]4CC=C5C[C@@H](N(C)C)CC[C@]5(C)[C@H]4CC[C@]23CN1C | -4.29% (inactive) | –
CCCCCN=C(N)N/N=C/c1c[nH]c2ccc(OC)cc12 | – | inactive
COc1ccc(C(=O)c2ccccc2)c(O)c1 | -24.7% (inactive) | –
C/C=C/c1ccc(O)c(OC)c1 | -37.4% (inactive) | –
OC[C@H]1O[C@@H]2O[C@H]3[C@H](O)[C@@H](O)[C@@H](O[C@H]4[C@H](O)[C@@H](O)[C@@H](O[C@H]5[C@H](O)[C@@H](O)[C@@H](O[C@H]6[C@H](O)[C@@H](O)[C@@H](O[C@H]7[C@H](O)[C@@H](O)[C@@H](O[C@H]8[C@H](O)[C@@H](O)[C@@H](O[C@H]1[C@H](O)[C@H]2O)O[C@@H]8CO)O[C@@H]7CO)O[C@@H]6CO)O[C@@H]5CO)O[C@@H]4CO)O[C@@H]3CO | -17.9% (inactive) | –
COP(=O)(OC)OC(c1ccc(Cl)cc1)P(=O)(OC)OC (configuration not stated) | -16.6% (inactive) | –
CC(=O)NO | -10.3% (inactive) | –
O=C(O)CCNC(=O)c1ccccc1 | -4.47% (inactive) | –
CN(C)C(=O)Nc1ccc(Cl)c(Cl)c1 | -10.8% (inactive) | –
CN(C)CCC[C@@]1(c2ccc(F)cc2)OCc2cc(C#N)ccc21 | 5.63% (inactive) | –
Cc1ncc(CO)c(C=O)c1O | -1.06% (inactive) | –
CCCCC(CC)CN1CN(CC(CC)CCCC)CC(C)(N)C1 (configuration not stated) | -22.8% (inactive) | –
O=C1C(=O)c2ccccc2C(O)=C1C1CCC(c2ccc(Cl)cc2)CC1 (configuration not stated) | -29.2% (inactive) | –
COc1cc(N)c(Cl)cc1C(=O)NC1CCN(Cc2ccccc2)CC1 | – | 12.6 µM (active)
NC(=O)c1ccccc1O | -0.49% (inactive) | –
